# miR122 inh: miR-122 suppressors via Renilla sensor increase, primary screen, cell-based, Huh7 psiCHECK-miR122, Renilla luciferase, single point. 340,000 tested, 0.14% active. 48 h. activation, % at 12.5 µM. AID 623901, 2012;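 active means mean activation of 30% or more, with every replicate also reaching 30%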;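 further: 0% = median of neutral control wells and 100% = median of positive control wells; higher luciferase signal means stronger suppression of miR-122 activity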
# An asterisk follows results filed as active. This excerpt belongs to a sample that is enriched for hits.
SMILES,miR122 inh
CC(C)NC(=O)Nc1ccc2c(c1)CC(=O)N([C@H](C)CO)C[C@@H](C)[C@@H](CN(C)Cc1ccc(Oc3ccccc3)cc1)O2,-96.6
C[C@H](CO)N1C[C@H](C)[C@@H](CN(C)C(=O)CC2CC2)Oc2cc(-c3ccccc3)ccc2S1(=O)=O,-32.5
C[C@H](O)C#Cc1ccc2c(c1)O[C@@H](CN(C)Cc1cccnc1)[C@@H](C)CN([C@@H](C)CO)S2(=O)=O,-1.9
Cc1ccccc1-c1ccc([C@@H]2[C@@H](CO)N3CCCCN(C(=O)Nc4ccc(F)cc4)C[C@@H]23)cc1,30.8*
C[C@@H]1CN([C@@H](C)CO)C(=O)c2cc(C#CC3CCCCC3)cnc2O[C@H]1CN(C)S(=O)(=O)c1cccc(F)c1,45.5*
C[C@@H]1CN([C@H](C)CO)C(=O)c2cc(-c3ccncc3)cnc2O[C@H]1CN(C)C(=O)Cc1cccnc1,1.0
C[C@H](O)C#Cc1cnc2c(c1)C(=O)N([C@@H](C)CO)C[C@H](C)[C@H](CN(C)C(=O)CN(C)C)O2,-4.2
C[C@@H]1CN([C@H](C)CO)S(=O)(=O)c2ccc(-c3ccc(C(=O)N(C)C)cc3)cc2O[C@@H]1CN(C)C,3.6
COc1ccc(-c2ccc3c(c2)O[C@H](CN(C)C(=O)c2ccccc2F)[C@H](C)CN([C@@H](C)CO)S3(=O)=O)cc1,12.9
CCCC#Cc1cnc2c(c1)C(=O)N([C@@H](C)CO)C[C@H](C)[C@H](CN(C)Cc1cccnc1)O2,-2.9
C[C@H]1CN([C@@H](C)CO)C(=O)c2cc(-c3ccccc3F)cnc2O[C@H]1CN(C)Cc1ccccc1F,2.2
COc1ccc(C#Cc2ccc3c(c2)O[C@H](CN(C)C(=O)CN2CCOCC2)[C@H](C)CN([C@H](C)CO)S3(=O)=O)cc1,50.0*
COc1cccc(-c2cnc3c(c2)C(=O)N([C@H](C)CO)C[C@H](C)[C@H](CN(C)C(=O)Nc2cccc4ccccc24)O3)c1,9.2
CC(C)C#Cc1ccc2c(c1)O[C@H](CN(C)C(=O)CN(C)C)[C@@H](C)CN([C@@H](C)CO)S2(=O)=O,-12.0
CN1C(=O)c2cc(NC(=O)c3cccs3)ccc2OC[C@H]2O[C@H](CC(=O)NCC(F)(F)F)CC[C@H]21,50.0*
CC(C)NC(=O)Nc1cccc2c1O[C@@H](CN(C)Cc1ccc(C(F)(F)F)cc1)[C@H](C)CN([C@H](C)CO)C2=O,-90.8
CCCN(C)C[C@@H]1Oc2ncc(/C=C/c3ccccc3)cc2C(=O)N([C@H](C)CO)C[C@@H]1C,4.4
Cc1ccc(-c2cnc3c(c2)C(=O)N([C@H](C)CO)C[C@H](C)[C@@H](CN(C)C(=O)Cc2ccncc2)O3)cc1,-3.2
C[C@H](CO)N1C[C@H](C)[C@H](CN(C)C(=O)C2CC2)Oc2cc(-c3ccncc3)ccc2S1(=O)=O,5.1
C[C@H](CO)N1C[C@H](C)[C@@H](CN(C)CC2CCCC2)Oc2ncc(-c3cccc(F)c3)cc2C1=O,-3.7
C[C@H](CO)N1C[C@H](C)[C@H](CN(C)C(=O)Nc2ccc(F)cc2)Oc2cc(C#CC3(O)CCCC3)ccc2S1(=O)=O,-0.7
CN(C)C(=O)c1ccc(-c2ccc([C@H]3[C@@H](CO)N4CCCCN(C(=O)C5CCCC5)C[C@@H]34)cc2)cc1,30.2*
Cc1ccc(-c2cnc3c(c2)C(=O)N([C@@H](C)CO)C[C@H](C)[C@H](CN(C)C(=O)c2ccncc2)O3)cc1,-0.3
COc1cccc(-c2ccc3c(c2)O[C@H](CN(C)C(=O)C2CCOCC2)[C@H](C)CN([C@@H](C)CO)S3(=O)=O)c1,38.6*
CCC(=O)Nc1ccc2c(c1)OC[C@H](C)N(C(=O)CN1CCOCC1)C[C@H](C)[C@H](OC)CN(C)C2=O,4.0
SMILES,miR122 inh
Cc1ccc(-c2ccc3c(c2)O[C@H](CN(C)Cc2cccc(C(=O)O)c2)[C@@H](C)CN([C@@H](C)CO)S3(=O)=O)cc1,3.8
COCC#Cc1cnc2c(c1)C(=O)N([C@H](C)CO)C[C@@H](C)[C@@H](CN(C)Cc1ccccc1)O2,-3.0
COc1ccccc1C#Cc1ccc2c(c1)O[C@H](CN(C)Cc1cncnc1)[C@@H](C)CN([C@H](C)CO)S2(=O)=O,-21.7
COc1ccccc1CNC(=O)C[C@H]1CC[C@H]2[C@@H](COc3ccc(NS(=O)(=O)c4ccc(C)cc4)cc3C(=O)N2C)O1,-806.7
C[C@H]1CN([C@@H](C)CO)S(=O)(=O)c2ccc(-c3ccc(C(=O)N(C)C)cc3)cc2O[C@@H]1CN(C)C(=O)C1CCOCC1,-8.6
CC(C)CC#Cc1ccc2c(c1)O[C@@H](CN(C)C(=O)c1ccccc1)[C@@H](C)CN([C@@H](C)CO)S2(=O)=O,-5.8
CCCNC(=O)N(C)C[C@H]1Oc2cc(C#CCOC)ccc2S(=O)(=O)N([C@H](C)CO)C[C@H]1C,-9.7
CNC[C@@H]1Oc2cc(-c3ccc(OC)cc3)ccc2S(=O)(=O)N([C@H](C)CO)C[C@H]1C,6.6
C[C@@H]1CN([C@@H](C)CO)C(=O)c2cc(-c3cccc(C#N)c3)cnc2O[C@@H]1CN(C)Cc1ccccc1,3.3
C[C@H]1CN([C@@H](C)CO)C(=O)c2cccc(NC(=O)C3CCCCC3)c2O[C@@H]1CN(C)Cc1ccc(C(F)(F)F)cc1,-94.2
COc1ccc(NC(=O)N2CCCCN3[C@@H](CO)[C@H](c4ccc(C#CCC(C)C)cc4)[C@@H]3C2)cc1,33.2*
CCC(=O)Nc1ccc2c(c1)C(=O)N(C)C[C@H](OC)[C@H](C)CN(Cc1ccccc1OC)[C@@H](C)CO2,0.0
COc1ccccc1-c1ccc2c(c1)O[C@@H](CN(C)S(=O)(=O)c1ccc(F)cc1)[C@@H](C)CN([C@@H](C)CO)S2(=O)=O,35.9*
CCCNC(=O)N(C)C[C@@H]1Oc2ncc(/C=C/c3ccccc3)cc2C(=O)N([C@@H](C)CO)C[C@H]1C,4.4
C[C@H](CO)N1C[C@H](C)[C@@H](CN(C)C(=O)CN2CCOCC2)Oc2cc(C#Cc3cccc(F)c3)ccc2S1(=O)=O,3.0
C[C@@H]1CN([C@H](C)CO)S(=O)(=O)c2ccc(C#C[C@@H](C)O)cc2O[C@@H]1CN(C)Cc1cncnc1,0.0
C[C@@H]1CN([C@H](C)CO)S(=O)(=O)c2ccc(-c3ccc(C(=O)N(C)C)cc3)cc2O[C@@H]1CN(C)C(=O)C1CCC1,42.9*
C[C@@H]1CN([C@H](C)CO)C(=O)c2cc(-c3ccccc3)cnc2O[C@H]1CN(C)C(=O)Nc1ccc2c(c1)OCO2,-4.9
C[C@@H]1CN([C@H](C)CO)S(=O)(=O)c2ccc(-c3cccnc3)cc2O[C@H]1CN(C)Cc1ccccn1,4.4
O=C(OCc1ccccc1Cl)c1ccccc1C(=O)c1ccccc1,-136.9
CCCC(=O)Nc1ccc2c(c1)C(=O)N(C)[C@@H]1CC[C@H](CC(=O)NCC(F)(F)F)O[C@H]1CO2,36.7*
CCCNC(=O)N(C)C[C@@H]1Oc2cc(C#CCOC)ccc2S(=O)(=O)N([C@@H](C)CO)C[C@H]1C,-19.1
CN1C(=O)c2cc(NC(=O)C3CC3)ccc2OC[C@H]2O[C@H](CC(=O)NCc3cccc(F)c3)CC[C@H]21,-116.7
C[C@H](CO)N1C[C@H](C)[C@H](CN(C)CC2CCCCC2)Oc2ccc(NC(=O)Nc3ccc(C(F)(F)F)cc3)cc2C1=O,44.1*
COCC#Cc1ccc2c(c1)O[C@@H](CN(C)C(=O)C1CCCCC1)[C@H](C)CN([C@@H](C)CO)S2(=O)=O,-10.1
C[C@H](O)C#Cc1ccc2c(c1)O[C@H](CN(C)Cc1ccc(-c3ccccc3)cc1)[C@@H](C)CN([C@H](C)CO)S2(=O)=O,48.6*
